Data: PubChem BioAssay (NCATS)
Inconclusive results are not listed. The source made the active and inactive calls. Calls follow the shape of the dose curve; as a rule, active = well fitted inhibition curve with a large enough effect; inconclusive = small, poorly fitted or top-dose-only effect; inactive = flat fitted curve, though single readings scatter.

Biological target: Tyrosyl-DNA phosphodiesterase 1 (Homo sapiens) (UniProt Q9NUW8)
Test: Confirmation Assay for Inhibitors of Tyrosyl-DNA Phosphodiesterase (TDP1) (AID 489007); also: nearly all actives have a fitted effect of over 40% in size
Conditions: recombinant human TDP1 enzymatic activity, dose-response
Procedure, shortened: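 Compounds are preincubated 15 min at room temperature with 1 nM recombinant human Tdp1. The reaction starts on adding 15 nM FITC-phosphotyrosine DNA substrate, runs 5 min, and is detected by AlphaScreen beads after 10 min.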
Potency is read from the fitted curve at half-maximal effect.

Sequence of Tyrosyl-DNA phosphodiesterase 1 (Homo sapiens) (Q9NUW8 whole entry, looked up): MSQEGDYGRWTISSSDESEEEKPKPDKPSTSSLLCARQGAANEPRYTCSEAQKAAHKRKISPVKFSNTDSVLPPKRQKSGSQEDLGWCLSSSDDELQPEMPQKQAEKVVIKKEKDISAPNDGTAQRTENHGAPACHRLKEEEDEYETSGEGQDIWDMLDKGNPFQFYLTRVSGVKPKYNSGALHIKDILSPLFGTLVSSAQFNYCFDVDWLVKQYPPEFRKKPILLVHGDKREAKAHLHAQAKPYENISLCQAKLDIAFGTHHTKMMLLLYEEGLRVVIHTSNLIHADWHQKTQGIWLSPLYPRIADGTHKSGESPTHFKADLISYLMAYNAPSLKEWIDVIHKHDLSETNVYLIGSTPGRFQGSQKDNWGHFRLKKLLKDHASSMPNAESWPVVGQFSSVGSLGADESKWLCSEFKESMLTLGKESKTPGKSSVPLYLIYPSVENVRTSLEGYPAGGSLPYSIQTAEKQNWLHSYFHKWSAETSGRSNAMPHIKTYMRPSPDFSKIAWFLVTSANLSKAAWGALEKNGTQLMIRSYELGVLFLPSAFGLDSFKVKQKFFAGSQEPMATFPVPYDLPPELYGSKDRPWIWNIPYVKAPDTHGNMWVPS

Potency, active:
O=C(O)c1ccc(/C=C/c2nc3sc4c(c3c(=O)[nH]2)CCC4)cc1 112 µM
Cc1ccc(C(=O)O)cc1-c1ccc(/C=C2\SC(=O)N(CC(=O)Nc3ccccc3)C2=O)o1 6.31 µM
O=C(O)CCCN1C(=O)/C(=C\c2ccco2)SC1=S 2.82 µM
CC(=O)c1ccc(NC(=O)c2ccc3nc(-c4ccco4)c(-c4ccco4)nc3c2)cc1 7.08 µM
COc1ccc(OCc2cc(C(=O)O)c(C)o2)cc1 10 µM
OC[C@@H]1[C@@H](c2ccccc2)C(c2cccc(Cl)c2)=NN1c1ccccc1 10 µM
CC(=O)NC1=NC(=O)/C(=C/c2cc(C)n(-c3cccc(C(=O)O)c3)c2C)S1 2 µM
COc1ccc(/C=N/N=C2/NC(=O)C(CC(=O)O)S2)cc1OCc1ccc(Cl)cc1Cl (centres undefined) 39.8 µM
O=C(/C=C/c1c(Cl)nc2ccccn12)N1CCN(c2ccc(F)cc2)CC1 35.5 µM
Cc1ccc(NC(=O)CN2C(=O)N/C(=C/c3cccn3-c3ccc(C(=O)O)cc3)C2=O)cc1 0.282 µM
Cc1ccc(C(=O)O)cc1-n1c(C)cc(C=O)c1C 15.8 µM
C=C(C)C(=O)Nc1cccc(C2=NOC3(C2)C[C@H](C(N)=O)N(C(=O)COc2ccc(Cl)cc2)C3)c1 (some centres undefined) 12.6 µM
CCOC(=O)N1CCC(N2Cc3cccc(C(=O)NCc4ccc5c(c4)OCO5)c3C2=O)CC1 15.8 µM
O=C1C2C3C=CC(C3)C2C(=O)N1c1ncn[nH]1 (centres undefined) 31.6 µM
Cc1ccc(CN2C(=O)N/C(=C\c3ccc(-c4ccc(C(=O)O)cc4C)o3)C2=O)cc1 7.94 µM
O=C(COc1ccc2oc(-c3ccccc3)cc(=O)c2c1)NCc1ccco1 44.7 µM
O=C(O)C1C2C=CC(C2)C1C(=O)NCCc1ccncc1 (centres undefined) 100 µM
O=C(O)c1cc(-c2ccc(/C=C3\NC(=O)N(c4ccccc4)C3=O)o2)ccc1Cl 7.08 µM
O=C(O)C1Cc2ccccc2CN1C(=O)COc1ccc(Br)cc1 (centres undefined) 15.8 µM
Cc1ccc(S(=O)(=O)N2CCCCC2)cc1C(=O)Nc1ccc(S(=O)(=O)Nc2ncccn2)cc1 14.1 µM
Cc1ccc(/C=C2/C(=O)c3ccc(C(=O)O)cc3C2=O)o1 14.1 µM
COc1ccc2nc(N3CCCCC3)c(C#N)cc2c1 31.6 µM
Cc1ccc(CSc2nnc(SCC(=O)N/N=C/c3c[nH]c4ccccc34)s2)cc1 5.62 µM
O=C(O)CCC(=O)N(Cc1cccs1)Cc1cccs1 112 µM
O=C(O)C1C2C=CC(C2)C1C(=O)NCc1cccs1 (centres undefined) 31.6 µM
O=C(N/N=C/c1ccc2c(c1)OCO2)c1cc2ccccc2o1 12.6 µM
CSc1ccccc1NC(=O)c1noc2c1CCC2 126 µM
CN(C)c1nc(-c2ccccc2)c2cnn(Cc3ccccc3)c2n1 63.1 µM
O=C(O)Cc1ccc(NC(=O)C2CC=CCC2C(=O)O)cc1 (centres undefined) 14.1 µM
Cc1cc(C)c(C#N)c(SCc2ccccc2)n1 112 µM
O=C(COc1ccc2oc(-c3ccco3)cc(=O)c2c1)N1CCCCC1 79.4 µM
CCC(=O)c1ccc(CCCCCC(=O)O)s1 31.6 µM
O=C(O)C1C2C=CC(CC2)C1C(=O)O (centres undefined) 7.94 µM
CCN(CC)Cc1c(O)c(Cl)cc2c(C)cc(=O)oc12 14.1 µM
Cc1nc2ccc(C(=O)O)cc2c2c1CC(C)S2 (centres undefined) 31.6 µM
O=C(O)c1cccc(-n2cccc2/C=C2\SC(=O)N(Cc3ccccc3F)C2=O)c1 11.2 µM
COc1ccc(N2Cc3cccc(C(=O)N4CCN(C(=O)c5ccco5)CC4)c3C2=O)cc1 7.08 µM
Cc1cc(N2C(=O)C3C4C=CC(C4)C3C2=O)ccc1NC(=O)c1cccs1 (centres undefined) 70.8 µM
CN(C)/C=C/C=C1C(=O)CCCC1=O 89.1 µM
